This note sets out measurements from PubChem BioAssay (Tox21).

Molecules are shown by their SMILES. Values without a mark were called inactive. Entries that show only a call come without a potency. Activity calls are given as the source filed them. Calls come from the whole dose curve; as a rule, active = well fitted curve in the direction sought with a large enough effect in the repeat runs; inconclusive = weak or mixed curves; inactive = flat fitted curve, though single readings scatter.

The experiment in a line: qHTS assay to test for compound auto fluorescence at 590 nm (red) in HEK293 cell free culture (AID 720683). The settings on record: cell-free medium autofluorescence, Ex540/Em590 red; series mostly up to 91.3 µM; fluorescence, % of fluorescent control: at the top concentration. The procedure, abridged:
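Tox21 10K library compounds were pinned into cell-free DMEM with 10% FBS and fluorescence was read at excitation 540 nm. Activity is expressed as Rose Bengal sodium equivalency.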
With `CC1(C)S[C@@H]2[C@H](NC(=O)[C@H](N)c3ccccc3)C(=O)N2[C@H]1C(=O)O`, the Potency entry is “inactive”. `CN(C)CCOC(C)(c1ccccc1)c1ccccn1` (stereo not drawn): the Potency result is “inactive”.

On to `COc1ccc(OC(F)(F)F)cc1CN[C@H]1CCCN[C@H]1c1ccccc1`, for which the “fluorescence, % of fluorescent control” value is -0.0491%.

On to `CCCCCCCCCCCCCCCC[N+](C)(C)Cc1ccccc1`, for which the Potency result was “inactive”. Same read-out and setting: next, `Cc1cn([C@H]2C=C[C@@H](CO)O2)c(=O)[nH]c1=O`: “inactive”. Take `Nc1ccc(O)c([N+](=O)[O-])c1`: the “fluorescence, % of fluorescent control” value is -0.588%. For `CC(O)(P(=O)(O)O)P(=O)(O)O`, the Potency result was “inactive”. On the same count and under the same terms, next, `Cc1cc(C)nc(NS(=O)(=O)c2ccc(N)cc2)n1`: “inactive”. Same read-out and setting: for `CN(C)C(=S)SC(=S)N(C)C` the value was “inactive”; for `NC1CCCCC1`, “inactive”.

For `Nc1c(N=Nc2ccc(-c3ccc(N=Nc4cc(S(=O)(=O)O)c5ccccc5c4N)cc3)cc2)cc(S(=O)(=O)O)c2ccccc12`, the Potency result is “inactive”.

As to `CCCCOC(=O)c1ccc(O)cc1`, the Potency entry was “inactive”. In the case of `CC(C)C(=O)Nc1ccc([N+](=O)[O-])c(C(F)(F)F)c1`, the Potency entry is “inactive”. As to `Nc1ccc([N+](=O)[O-])cc1O`, the “fluorescence, % of fluorescent control” value was -0.494%. For `Cc1cccc(C)c1`, the Potency entry was “inactive”. Still for that read-out and setting: next, `CN(C)CCOC(c1ccccc1)c1ccccc1`: “inactive”. In the case of `CN1CCc2cccc3c2[C@H]1Cc1ccc(O)c(O)c1-3`, the Potency entry was “inactive”. With `Nc1c2c(nc3ccccc13)CCCC2`, the Potency result was “inactive”.

Turning to `CCCCCCCCCCCC[N+](C)(C)Cc1ccccc1`, the Potency entry is “inactive”. On to `COc1ccc2c(c1)c(CC(=O)O)c(C)n2C(=O)c1ccc(Cl)cc1`, for which the Potency entry is “inactive”. Still for that read-out and setting: for `Oc1ccccc1` the value was “inactive”.

Turning to `COc1cccc(O)c1O`, the “fluorescence, % of fluorescent control” value was 0.0999% [at 95.7 µM]. Take `Nc1ccc(S(N)(=O)=O)cc1`: the Potency entry is “inactive”.
